{"source": "PubChem BioAssay AID652126", "about": "(The Scripps Research Institute Molecular Screening Center, 2013)", "note": "Screen size: about 370,000 compounds; about 3,700 (1%) were called active. Shown is part of a subset that was picked to be rich in actives. Unmarked numbers belong to inactive results.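 Rule for the calls: active = activation above the mean over all tested compounds plus 3 SD (cut at about 0.9% in these data); inactive = the rest.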"}
{"test_system": "Nuclear hormone receptor DAF-12 (Strongyloides stercoralis)", "assay": "S. stercoralis DAF-12 nuclear receptor activators, primary screen, cell-based, luminescence, HEK293, GRIP1 co-expression, lit1-tk-luc (AID 652126);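 note: 0% = DMSO-only wells and 100% = 3 µM delta7-dafachronic acid wells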", "settings": "HEK293 ssDAF-12/GRIP1 lit1-tk-luc reporter, at 6.8 µM, stronger effect = higher value, % of 3 µM dafachronic acid response"}
{"smiles": "O=C(O/N=C(/c1ccccc1)c1ccncc1)c1ccccc1[N+](=O)[O-]", "activation": "-0.74%"}
{"smiles": "O=C(NC1=NCCS1)c1ccc(Cl)s1", "activation": "-1.02%"}
{"smiles": "CNc1nc(Nc2ccc(C)c(Cl)c2)nc(N)c1[N+](=O)[O-]", "activation": "2.25% (active)"}
{"smiles": "CC(=O)Nc1nc2ncccn2c1-c1ccc(C(F)(F)F)cc1", "activation": "-0.67%"}
{"smiles": "CC(=O)Nc1ccc(OC[C@@H](O)CN2CCC(C(O)(c3ccccc3)c3ccccc3)CC2)cc1", "activation": "-0.46%"}
{"smiles": "Nn1c(SCC(=O)Nc2cccc3ccccc23)nnc1-c1cc(-c2ccc(F)cc2)n[nH]1", "activation": "-1.45%"}
{"smiles": "Cc1ccsc1/C=N/NC(=O)Cc1cc(=O)[nH][nH]1", "activation": "1.42% (active)"}
{"smiles": "CC(C)(C)c1ccc(C(=O)Nc2cc(Cl)c(Br)cc2C(=O)O)cc1", "activation": "-1.31%"}
{"smiles": "CCOc1ccc(NC(=O)c2ccc(NC(=O)CN3C(=O)C(=O)N(CC(C)C)C3=O)cc2)cc1", "activation": "-0.14%"}
{"smiles": "CCN(CCCNC(=O)C1CCN(S(=O)(=O)c2cnc[nH]2)CC1)c1ccccc1", "activation": "-1.52%"}
{"smiles": "CCCCCCCCNS(=O)(=O)/C=C/c1cc(C)ccc1CNC(=O)OC(C)(C)C", "activation": "-2.15%"}
{"smiles": "C[C@@H]1CN([C@@H](C)CO)C(=O)c2cccc(NC(=O)Nc3cccc4ccccc34)c2O[C@H]1CN(C)S(=O)(=O)c1ccccc1F", "activation": "-2.39%"}
{"smiles": "COc1cccc(-c2cnc(OC(C)(C)C)nc2OC(C)(C)C)c1", "activation": "-1.2%"}
{"smiles": "CC1CCCCC1NC(=O)c1cc(=O)[nH]c2ccccc12", "note": "(stereo not given)", "activation": "-0.66%"}
{"smiles": "COc1ccc(O)c(C(=O)c2cnc3onc(C(C)C)c3c2)c1", "activation": "-0.89%"}
{"smiles": "O=C(c1cc(COc2ccc(F)cc2F)on1)N1CCOCC1", "activation": "0.37%"}
{"smiles": "COc1ccc(C2Nc3ccccc3C(=O)N2Cc2cccs2)cc1COc1c(C)cccc1C", "note": "(stereo not given)", "activation": "-0.82%"}
{"smiles": "Cc1ccc(-c2nc3ccccc3[nH]2)cc1N", "activation": "2.5% (active)"}
{"smiles": "COc1ccc(C(=O)c2c3ccc([N+](=O)[O-])cc3[n+]([O-])n2CCCN)cc1", "activation": "-1.18%"}
{"smiles": "Cc1ccc(CCNC(=O)c2ccc3nc4ccccc4c(=O)n3c2)cc1", "activation": "-1.47%"}
{"smiles": "CN1[C@H](Cc2ccccc2)COc2cccc(N3CCSCC3)c2S1(=O)=O", "activation": "-0.12%"}
{"smiles": "Cc1ccc(Cn2cc(CN3[C@@H](C)COc4cc(Br)ccc4S3(=O)=O)nn2)cc1", "activation": "-1.02%"}
{"smiles": "O=C(/C=C/Nc1ccc(S(=O)(=O)Nc2cnc3ccccc3n2)cc1)c1cccnc1", "activation": "-0.79%"}
{"smiles": "COC(=O)c1sccc1NC(=O)c1ccc(Cl)cc1", "activation": "0.94% (active)"}
{"smiles": "CN(Cc1nc2ccccc2s1)C(=O)c1ccc(F)cc1", "activation": "1.11% (active)"}
{"smiles": "COC(=O)C[C@@H]1CC[C@@H]2[C@H](COc3ccc(NC(=O)c4cccc(F)c4)cc3C(=O)N2C)O1", "activation": "-1.32%"}
{"smiles": "C/C(=C\\c1ccco1)CN1CCC(N2CCC(C(=O)N3CCOCC3)CC2)CC1", "activation": "1.16% (active)"}
{"smiles": "CCCCCCN1CCS(=O)(=O)N(Cc2ccc(C(F)(F)F)cc2)C(C(=O)OC)C1", "note": "(stereo not given)", "activation": "-0.61%"}
{"smiles": "Cc1cccc(NC(=O)c2cccc(C(=O)Nc3cccc(C)c3C)n2)c1C", "activation": "-0.53%"}
{"smiles": "CCC(=O)c1c(CC)c2n3c1=CC[C@H]3CC(Br)C=2", "note": "(stereo not given in full)", "activation": "-1.9%"}
{"smiles": "COCC(=O)N[C@@H]1C[C@@H]2O[C@@H](CO)CC[C@@H]2O[C@@H]1CCc1ccc(-c2ccccc2)cc1", "activation": "-1.17%"}
{"smiles": "CN(C)[C@H]1CCN(c2cccc3c2S(=O)(=O)N2CC[C@H](C2)O3)C1", "activation": "-0.74%"}
{"smiles": "N#Cc1c(NC(=O)c2ccc(N3CCOCC3)c([N+](=O)[O-])c2)sc2c1CCCC2", "activation": "-1.7%"}
{"smiles": "CC1=NN(/C(=N\\c2nnc(C)s2)Nc2ccccc2)[C@H](c2ccc(C)cc2)S1", "activation": "-1.96%"}
{"smiles": "CN(C)/C=C1\\C=C(c2ccccc2)OC1=O", "activation": "-0.4%"}
{"smiles": "COc1ccc(-n2c(COc3ccccc3)nnc2SCC(=O)Nc2ccc3c(c2)OCO3)cc1", "activation": "-1.47%"}
{"smiles": "COc1ccc(C(=O)OCCN2CCN(C3CN(Cc4cn(Cc5ccccc5F)nn4)S(=O)(=O)C3)CC2)cc1OC", "note": "(stereo not given)", "activation": "-1.83%"}
{"smiles": "COc1ccccc1NC(=O)c1ccc(C)s1", "activation": "1.3% (active)"}
{"smiles": "O=C(NCC1COc2ccccc2O1)c1ccc(NC(=O)c2cc(F)ccc2F)cc1", "note": "(stereo not given)", "activation": "-0.55%"}
{"smiles": "CCCCNc1cccc2c1S(=O)(=O)N[C@@H](C)CO2", "activation": "-0.23%"}
{"smiles": "C[C@H](C(=O)N(C)c1ccccc1)[C@@H](O)c1ccc(Cl)cc1", "activation": "-1.24%"}
{"smiles": "CCCOc1ccc(Oc2c(Cl)cnn(Cc3cccc4ccccc34)c2=O)cc1", "activation": "-1.41%"}
{"smiles": "C=CCn1c(SCC(=O)NCC2CCCO2)nc2sc(C)c(C)c2c1=O", "note": "(stereo not given)", "activation": "2.74% (active)"}
{"smiles": "COC(=O)[C@]12C[C@H](CC(=O)N3CCN(C(=O)C4CC4)CC3)C(=O)N(CCC3=CCCCC3)C1=C[C@H](C(C)C)O[C@@H]2C1CC1", "activation": "-1.07%"}
{"smiles": "CC/C(O)=C1\\C(=O)CC(C)(C)CC1=NCCc1nc2ccccc2[nH]1", "activation": "-1.35%"}
{"smiles": "CC1CCN(c2ccc(S(=O)(=O)Nc3cc(C(=O)O)cc(C(=O)O)c3)cc2[N+](=O)[O-])CC1", "activation": "-1.44%"}
{"smiles": "c1csc(-c2nnc(SCc3nc4ccccc4[nH]3)o2)c1", "activation": "-0.86%"}
{"smiles": "COC(=O)[C@]12C[C@H](CC(=O)NCCc3ccccc3OC)C(=O)N(Cc3ccco3)C1=C[C@H](C(C)C)O[C@@H]2C1CC1", "activation": "-1.3%"}
{"smiles": "CCC(C)[C@@H](C(=O)OC)N(CCc1cn(Cc2ccccc2)nn1)S(=O)(=O)c1ccccc1Br", "note": "(stereo not given in full)", "activation": "-1.79%"}
{"smiles": "Cc1cccc(C(=O)Nc2c(-c3ccc(F)cc3)nc3ncccn23)c1", "activation": "-1.19%"}
{"smiles": "C=CCn1c(=O)c(C(=O)Nc2ncccc2O)c(O)c2ccccc21", "activation": "-0.42%"}
{"smiles": "Clc1ccc(-n2c(SC/C=C/c3ccccc3)nnc2-c2ccco2)cc1", "activation": "-1.68%"}
{"smiles": "Fc1ccc2nc(COCc3nc4ccc(F)cc4[nH]3)[nH]c2c1", "activation": "-1.23%"}
{"smiles": "COC(=O)[C@]12C[C@H](CC(=O)NCc3cccs3)C(=O)N(CCc3ccc(OC)c(OC)c3)C1=C[C@H](C(C)C)O[C@@H]2C1CC1", "activation": "-0.56%"}
{"smiles": "Cc1cccc(C2c3[nH]c4ccccc4c3CCN2C(=O)c2cc(-c3cccn3C)n[nH]2)n1", "note": "(stereo not given)", "activation": "-0.27%"}
{"smiles": "NC(=O)C1(N2CCCCC2)CCN(C(=O)c2ccc(C#Cc3ccccc3)o2)CC1", "activation": "-1.3%"}
{"smiles": "COCCNS(=O)(=O)c1cc(Br)ccc1OC", "activation": "-1.56%"}
{"smiles": "COc1ccc(-c2cc(C(=O)NC(Cc3c[nH]c4ccccc34)C(=O)O)c(C)o2)cc1OC", "note": "(stereo not given)", "activation": "0.94% (active)"}
{"smiles": "O=C(O)CC(Cc1ccccc1)C(=O)Nc1ccc([N+](=O)[O-])cc1", "note": "(stereo not given)", "activation": "-1.24%"}
{"smiles": "COc1ccc(CSc2nnc(-c3cccc(C)c3)n2C)cc1", "activation": "-1.19%"}
{"smiles": "CCOc1ccc(NC(=O)c2ccc(CSc3nnnn3C)cc2)cc1", "activation": "-1.09%"}
{"smiles": "COc1ccc(/C=N/Nc2ncnc3sc4c(c23)CCCC4)cc1O", "activation": "-0.66%"}
{"smiles": "CN1C(=O)/C(=N/OC(=O)c2ccccc2Br)c2ccccc21", "activation": "-1%"}
{"smiles": "O=C(Nc1cc(Cl)cc(Cl)c1)OCCN1CCCC12CCC(c1ccccc1)CC2", "note": "(stereo not given)", "activation": "-1.99%"}
{"smiles": "Cc1cccc(S(=O)(=O)N2CN(CC3CCCO3)c3nc4ccccc4nc32)c1", "note": "(stereo not given)", "activation": "-0.43%"}
{"smiles": "Cn1c(=O)c2c(nc(NCCNC(=O)c3ccco3)n2Cc2ccccc2F)n(C)c1=O", "activation": "-0.73%"}
{"smiles": "Cc1ccc(S(=O)(=O)N2[C@@H](c3cccc(Cl)c3)C(C(=O)O)=CC[C@H]2c2ccc(Cl)c(Cl)c2)cc1", "activation": "-1.12%"}
{"smiles": "Cc1ccc(OCc2nnc(SC/C=C/c3ccccc3)n2Cc2ccco2)cc1", "activation": "-1.7%"}
{"smiles": "C[C@H](C(=O)N(C)c1ccccc1)[C@@H](O)c1ccc2ccccc2c1", "activation": "-0.52%"}
{"smiles": "CCn1c(NC(=O)c2nn(C)cc2Br)nc2ccccc21", "activation": "-0.8%"}
{"smiles": "O=C(NCCc1c[nH]c2ccccc12)OCc1cn(-c2c(F)cccc2F)nn1", "activation": "-1.14%"}
{"smiles": "O=c1onc(-c2c(F)cccc2F)n1-c1ccccc1Cl", "activation": "1.01% (active)"}
{"smiles": "Nc1ccccc1/C=N\\N=C/c1ccccc1N", "activation": "1.95% (active)"}
{"smiles": "COc1cccc(Cn2cc(COC(=O)Nc3ccc(F)cc3)nn2)c1", "activation": "-0.68%"}
{"smiles": "COc1ccc2c(c1)c(C(=O)N/N=C/c1cccs1)c(C)n2C", "activation": "1.69% (active)"}
{"smiles": "COc1ccnc(Oc2ccccc2)n1", "activation": "-0.92%"}
{"smiles": "C=CCN1C(=O)[C@H](CC(=O)NCCCN2CCCC2=O)[C@@]2(C(=O)OCC)CCCC=C12", "activation": "-0.32%"}
{"smiles": "CN(CCc1ccccc1)C(=O)Cn1nc(-c2ccccc2)ccc1=O", "activation": "-0.4%"}
{"smiles": "c1ccc(Nc2nc(-c3ccncc3)cs2)nc1", "activation": "1.1% (active)"}
{"smiles": "Clc1ccc(-n2c(COc3ccccc3)nnc2SCc2nc3ccccc3[nH]2)cc1", "activation": "-1.69%"}
{"smiles": "COc1cccc(NC(=O)Nc2ccc(F)cc2)c1", "activation": "1.74% (active)"}
{"smiles": "CCOC(=O)c1c(NC(=O)C2(C)Cc3ccccc3C(=O)O2)sc2c1CCCC2", "note": "(stereo not given)", "activation": "-1.31%"}
{"smiles": "CCOC(=O)N1CCC(N2Cc3cccc(C(=O)Nc4ccc(S(=O)(=O)N(CC)CC)cc4)c3C2=O)CC1", "activation": "-1.26%"}
{"smiles": "Cc1ccc(NC(=O)Cc2nc(COC(=O)C(C)NS(=O)(=O)c3ccc(C)cc3)cs2)cc1", "note": "(stereo not given)", "activation": "0.98% (active)"}
{"smiles": "Cc1c(C)c(C)c(S(=O)(=O)NCCc2ccccn2)c(C)c1C", "activation": "0.14%"}
{"smiles": "COc1ccc(C(=O)O/N=C(\\N)c2ccccn2)cc1[N+](=O)[O-]", "activation": "1.15% (active)"}
{"smiles": "Cc1nc2ccc(C(=O)N3CCN(C(=O)C(C)(C)C)CC3)cc2n1C1CCCC1", "activation": "-1.22%"}
{"smiles": "CN(C)CCNC(=O)c1ccc(Cl)c2cc3ccccc3nc12", "activation": "2.74% (active)"}
{"smiles": "O=C(CSc1nc2ccccc2n1Cc1ccccc1Cl)N/N=C\\c1c[nH]c2ccccc12", "activation": "-0.54%"}
{"smiles": "CC(=O)NC(c1cccc(F)c1)c1nc(-c2cccc(F)c2)cs1", "note": "(stereo not given)", "activation": "-0.87%"}
